In all, about 290,000 compounds went through this assay and about 2,700 (0.93%) were called active. How the calls were made is not given here. Only a selection was taken, and actives are over-represented in it overall.
Molecular target: Eukaryotic translation initiation factor 4H (Homo sapiens) (UniProt Q15056)
Assay: human eIF4H binding inhibitors, primary screen, translation initiation inhibitor project, biochemical, uHTS, fluorescence polarization (AID 2012);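 further: calls also rest on retests at 20 µM and on dose response follow-up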
Settings: eIF4H fluorescence polarization binding assay, stronger effect = higher value

SMILES | inhibition (at 35 µM) | inhibition (confirmation average, at 20 µM) [%]
COc1cccc(CC(=O)Nc2nc(-c3ccc(OC)c(OC)c3)cs2)c1 | 6.8% (inactive) | 
Clc1c(OCCCn2ccnc2)ccc2ccccc12 | 1.6% (inactive) | 
C/C(=N\Nc1ncc(Cl)cc1Cl)c1ccc(S(=O)(=O)NCc2ccco2)cc1 | -4.5% (inactive) | 
COc1ccc(CC(NC(C)=O)C(=O)NC2CCN(C(=O)c3ccc(Cl)cc3)CC2)cc1 (stereo unspecified) | -0.5% (inactive) | 
Cc1cccc(N2CCN(C(=O)/C=C/c3ccco3)CC2)c1C | 57.3% (active) | 101
C/C(=N\NC(=O)CC(C)C)c1c(C(F)(F)F)[nH]n(-c2nc3ccccc3s2)c1=O | -5.6% (inactive) | 
O=C(O)CC(c1ccccc1F)N1Cc2ccccc2C1=O (stereo unspecified) | 0.1% (inactive) | 
COC(=O)c1ccc(C(=O)NC2CC(C)(C)Cc3c2cnn3-c2ccc(F)cc2)nc1 (stereo unspecified) | -3.4% (inactive) | 
COc1cccc(C(=O)Nc2nnc(S(=O)(=O)N3CCOCC3)s2)c1 | -15.7% (inactive) | 
O=C(CN1C(=O)c2cccnc2Oc2ccc(Cl)cc21)Nc1ccc(F)cc1 | -8.2% (inactive) | 
COc1ccccc1OCCCC(=O)Nc1ccc2c(c1)OCCO2 | -2.5% (inactive) | 
COc1ccc(CN2CCN(C(=O)CCC(=O)Nc3nnc(C(C)C)s3)CC2)cc1F | -7.1% (inactive) | 
Cc1ccc(C)c(C(C)NC(=O)C2CCCO2)c1 (stereo unspecified) | 92.8% (active) | 
COc1ccc(-c2cc(C(=O)N(C)Cc3ccc(OC)c(OC)c3OC)c3ccccc3n2)cc1OC | 10.7% (inactive) | 
Cc1cc2ccccc2n1CCNC(=O)COc1ccc2ccccc2c1 | 21% (inactive) | 
Cc1ccc(C)n1C(Cc1ccccc1)C(=O)O (stereo unspecified) | 83% (active) | 
Cc1ccc(N=C2NC(=O)/C(=C/C=C/c3ccco3)S2)cc1C | 75.9% (active) | 90.3
CC(Oc1cc2oc(=O)c3c(c2cc1Cl)CCCC3)C(=O)NCc1ccncc1 (stereo unspecified) | -3.9% (inactive) | 
Cc1ccc(C)c(S(=O)(=O)N2CCN(C(=O)Nc3ccccc3)CC2)c1 | 4.3% (inactive) | 
O=C(/C=C/c1ccco1)Nc1ccc(Oc2ccccc2)cc1 | 2.4% (inactive) | 
O=C(NNS(=O)(=O)c1ccc(F)cc1)c1ccc([N+](=O)[O-])cc1Cl | -5.4% (inactive) | 
COc1ccccc1OCc1ccc(C(=O)NC(C)c2ccccc2)o1 (stereo unspecified) | -6.4% (inactive) | 
CCCC(=O)C1CCN(Cc2ccccc2)CC1 | 7.7% (active) | 89.5

SMILES | inhibition (at 35 µM) | inhibition (confirmation average, at 20 µM) [%]
COc1ccc(N(CC(=O)Nc2cc(OC)ccc2OC)S(=O)(=O)c2c(C)noc2C)cc1 | -10.2% (inactive) | 
CC(=O)c1ccc(N2CCN(C(=O)C3CCN(S(=O)(=O)c4ccc5c(c4)CC(C)N5C(=O)C4CC4)CC3)CC2)cc1 (stereo unspecified) | -9.3% (inactive) | 
Cc1ccc(-c2n[nH]c(=S)n2/N=C/c2cc3c(cc2[N+](=O)[O-])OCO3)cc1 | 29.5% (inactive) | 
O=C(COc1ccc(Cl)cc1)Nc1ccccc1CO | -15.9% (inactive) | 
CCC(Cc1ccccc1)NS(=O)(=O)c1ccc2c(c1)NC(=O)CS2 (stereo unspecified) | -2.9% (inactive) | 
O=c1c2ccccc2ncn1/N=C/c1ccccc1 | 4.2% (inactive) | 
COC(=O)c1sccc1NC(=O)c1ccc(Cl)cc1 | -1.7% (inactive) | 
O=C(NC1CCCC1)C(=O)c1c[nH]c2ccccc12 | -6.1% (inactive) | 
COc1cccc(NC(=O)C(=O)c2cn(CC(=O)N3CCOCC3)c3ccccc23)c1 | -12.2% (inactive) | 
COC(=O)COc1ccc2c(=O)c(Oc3ccccc3Br)coc2c1 | 5.6% (inactive) | 
COc1ccc(-c2csc(NC3OC(=O)c4ccccc43)n2)cc1 (stereo unspecified) | 2.1% (inactive) | 
Cc1ccccc1NC(=O)CCNS(=O)(=O)c1ccc2[nH]c(=O)oc2c1 | -5.4% (inactive) | 
Cc1cc(C)n2nc(SCC(N)=O)nc2n1 | -5.6% (active) | 113
CCOc1ccc(NC(=S)N2CCC(NC(=O)c3ccccc3)CC2)cc1 | -8.9% (inactive) | 
Cc1ccc(C(=O)OC2CCCN(C)C2)cc1 (stereo unspecified) | -3.9% (inactive) | 
Cc1ccc(S(=O)(=O)N2CCC(C)CC2)cc1C(=O)NCc1ccccn1 | -2.5% (inactive) | 
Cc1ccccc1NC(=O)CN1C(=O)N/C(=C\c2cccn2-c2cccc(C(=O)O)c2)C1=O | 89.1% (active) | 86.1
C=CCOc1cccc(C2C(C(=O)c3ccc(C)o3)=C(O)C(=O)N2CCCn2ccnc2)c1 (stereo unspecified) | -4.1% (inactive) | 
CCC(C)(C)NC(=O)C(c1ccc(O)cc1)N(Cc1ccco1)C(=O)CCC(=O)Nc1ccccn1 (stereo unspecified) | -7% (inactive) | 
Cc1cc(C(=O)COC(=O)C2CC2)c(C)n1-c1ccc(F)cc1 | 4.9% (active) | 52.5
Cc1ccc(CCC(=O)Nc2ncc(Cc3cc(Cl)ccc3Cl)s2)o1 | 1.5% (inactive) | 
O=C(Nc1ncc2c(n1)CC(c1ccco1)CC2=O)c1ccc(Cl)cc1 (stereo unspecified) | 83.6% (active) | 
CC(C)NC(=O)C(=O)N/N=C/c1ccco1 | -8.2% (inactive) | 

SMILES | inhibition (at 35 µM) | inhibition (confirmation average, at 20 µM) [%]
Cc1ccc(C2Nc3cccc4cccc(c34)N2)cc1 | 41% (inactive) | 
O=C(Nc1ncc([N+](=O)[O-])s1)C1COc2ccccc2O1 (stereo unspecified) | -6.7% (inactive) | 
CN1C(=O)/C(=C/c2ccco2)SC1=Nc1cccc(C(=O)O)c1 | 99% (active) | 106
Cn1cc(/C=C/c2nc3ccccc3c(=O)n2-c2cccc([N+](=O)[O-])c2)c2ccccc21 | -2.7% (inactive) | 
COC(=O)[C@H](Cc1ccccc1)NC(=O)Nc1ccc(OC)cc1 | 2.4% (inactive) | 
CSCCC(NC(=O)c1ccco1)C(=O)OCC(=O)Nc1ncc(Cl)c(C)c1Cl (stereo unspecified) | 4.5% (inactive) | 
O=C(NCCS(=O)(=O)c1ccc(Br)cc1)c1ccccc1Cl | -7.2% (inactive) | 
CN1CCc2c(sc3c2c(NCc2ccco2)nc2nnnn23)C1 | 68% (active) | 
CC(=O)Nc1ccc(N2C(=O)C3C4C=CC(CC4)C3C2=O)cc1 (stereo unspecified) | -5.9% (inactive) | 
Oc1ccc(C2Nc3cccc4cccc(c34)N2)cc1 | 97.3% (active) | 
CC1CN(C(=O)CCC(=O)NCCCN2CCC(Cc3ccccc3)CC2)c2cc(Cl)ccc2O1 (stereo unspecified) | 6% (inactive) | 
CCC(C)Cn1c(O)cc2nn(-c3nc4ccccc4s3)c(=O)c-2c1C (stereo unspecified) | 89.6% (active) | 
O=S(=O)(c1ccc(Br)cc1)N1CCC(c2nc3ccccc3[nH]2)CC1 | -8.2% (inactive) | 
COc1ccc(S(=O)(=O)Nc2ccccc2C(=O)N2CCCC2)cc1C | -2.4% (inactive) | 
O=C(NCc1ccco1)/C(=C/c1ccco1)NC(=O)c1ccccc1 | 3.9% (inactive) | 
Cn1c(=O)n(Cc2ccco2)c(=N)c2c3c(sc21)CCCC3 | -14.4% (inactive) | 
Cc1ccc(N2NC(=O)/C(=C/C=C/c3ccco3)C2=O)cc1C | 45.7% (inactive) | 
O=C(c1ccc(Br)o1)N(c1ccccn1)C1CCCCC1 | 55.5% (active) | 99.6
Cc1ccc(CNC(=O)CCN2C(=O)[C@@H]3Cc4ccccc4CN3C2=O)cc1 | -3.4% (inactive) | 
CCOC(=O)C1C(c2ccc(O)cc2)NC(=O)NC1(O)C(F)(F)F (stereo unspecified) | -0.5% (inactive) | 
Cc1c(-c2cccc(Cl)c2)nc2ccccc2c1C(=O)OCC(=O)N(C)C1CCS(=O)(=O)C1 (stereo unspecified) | -7% (inactive) | 
Cc1nc2c(c(=O)n1Cc1ccco1)c1nc3ccccc3nc1n2Cc1ccccc1 | 68.6% (active) | 
O=C(CSc1ccc(-c2ccc(Br)cc2)nn1)NCC1CCCO1 (stereo unspecified) | 3.3% (inactive) | 

SMILES | inhibition (at 35 µM) | inhibition (confirmation average, at 20 µM) [%]
COc1ccc(Cc2nnc(NC(=O)Cc3cccs3)s2)cc1 | 71.3% (active) | 
CCN1C(=O)/C(=c2\s/c(=C3\Sc4ccccc4N3C)c(=O)n2C)N(C)C1=S | -3% (inactive) | 
Cc1cc(/C=C2\SC(=Nc3ccc(N4CCOCC4)cc3)N(C)C2=O)c(C)n1-c1cccnc1 | 2.5% (inactive) | 
CC1(OC(=O)CCc2ccccc2)C(=O)C=C2C=C(c3ccc(C#N)cc3)N(CCc3ccccn3)C=C2C1=O (stereo unspecified) | 35.9% (inactive) | 
CCc1c(-c2ccccc2)nc(N)c(C#N)c1-c1cccs1 | -8.4% (inactive) | 
Cc1cc(CN(C)C(=O)c2cc(COc3ccc(C)c(C)c3)on2)n[nH]1 | -4.1% (inactive) | 
COC(=O)c1ccc(COc2ccc(/C=C/C(=O)c3ccc(OC)c(CSCC(=O)O)c3)cc2OC)cc1 | 81% (active) | 68.7
CN(C(=O)CN1C(=O)CCSc2ccc(S(=O)(=O)N3CCCC3)cc21)c1ccccc1 | -3.2% (inactive) | 
COc1ccc(CCn2c(-c3ccco3)nc3nc4ccccc4nc32)cc1OC | 3.6% (inactive) | 
COc1ccccc1C(=O)N(Cc1ccc(C)o1)C1CCS(=O)(=O)C1 (stereo unspecified) | -6.1% (inactive) | 
Oc1ccc(N=Cc2c(O)ccc3ccccc23)cc1 | 19% (inactive) | 
Oc1ccc(-c2cccc(-c3ccc(O)cc3)c2)cc1 | 2% (inactive) | 
CCOc1ccc(N(CC(=O)NCC2CCCO2)S(=O)(=O)c2ccc(C)cc2)cc1 (stereo unspecified) | 11.5% (inactive) | 
COc1ccccc1CNC(=O)COc1ccc(C)nc1[N+](=O)[O-] | -3.5% (inactive) | 
CN(CC(=O)Nc1c(Cl)cccc1Cl)C(=O)CNC(=O)C1CCCCC1 | -8.8% (inactive) | 
Cc1ccc(NC(=O)C2CCN(S(=O)(=O)c3ccc4c(c3)NC(=O)CO4)CC2)cc1C | -7.3% (inactive) | 
CCc1ccc(-c2nc(SCC(=O)NC3CCCC3)n[nH]2)cc1 | 45.6% (inactive) | 
Cc1ccc(C)c(N2CCN(C(=O)CCCCCn3c(=S)[nH]c4ccc(N5CCOCC5)cc4c3=O)CC2)c1 | 1.4% (inactive) | 
Cc1ccc(C(C)C)cc1OCC(=O)Nc1ccccc1N1CCCC1 | -15.8% (inactive) | 
CCC1S/C(=N/N=C/c2ccco2)NC1=O (stereo unspecified) | 9.4% (inactive) | 
Cc1c(C(C)(C)O)[nH]c2ccc(C#N)cc12 | 2.9% (inactive) | 
Fc1cc(F)c2nc(N3CCOCC3)sc2c1 | -7.8% (inactive) | 
CCOC(=O)N1CC=C2C(C#N)=C(N)C(C#N)(C#N)[C@H](c3cccs3)[C@H]2C1 | 63.3% (active) | 

From PubChem BioAssay AID2012 (Sanford-Burnham Center for Chemical Genomics, 2009)
